{"source": "PubChem BioAssay (Tox21)", "note": "Results filed as inconclusive are left out. Active and inactive are the calls of the source. Unless noted, calls come from the whole dose curve; as a rule, active = well fitted cell-killing curve with a large enough effect in the repeat runs; inconclusive = weak or mixed curves, or effect the other way; inactive = no such curve, though single readings can be large or run the other way. % is set by controls: 0 for no effect and ±100 for the full control effect. Note: nearly all actives have a fitted effect of over 30% in size.", "data": [{"test_system": "not listed separately", "test": "qHTS assay to identify small molecule agonists of the estrogen receptor alpha (ER-alpha) signaling pathway in the presence of an antagonist - cell viability counter screen (AID 1259386)", "settings": "VM7Luc4E2 viability, CellTiter-Fluor fluorescence, 22 h; series mostly up to 92.4 µM; activity change, negative = cytotoxicity: at the top concentration", "outline": "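VM7Luc4E2, stripped-serum pre-culture 5 d; 24hr plating; +ICI-182,780 10.0nM final; cpds 15 conc, 22hr, 37C/5% CO2; CellTiter-Fluor added at 21hr, fluorescence 1hr later.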", "values": [{"molecule": "CC(=O)O[C@H]1CC[C@@]2(C)C(=CC[C@@H]3[C@@H]2CC[C@]2(C)C(C(C)=O)=CC[C@@H]32)C1", "activity change, negative = cytotoxicity": "0.489% [at 42.5 µM] (inactive)"}, {"molecule": "CCCCC(CC)COC(=O)COc1cc(Cl)c(Cl)cc1Cl", "note": "(stereo not drawn)", "activity change, negative = cytotoxicity": "2.13% (inactive)"}, {"molecule": "Clc1cccc(-c2cc(Cl)cc(Cl)c2)c1", "activity change, negative = cytotoxicity": "0.227% (inactive)"}, {"molecule": "CCCCCCCCCCCCOCCOS(=O)(=O)O", "activity change, negative = cytotoxicity": "-3.69% (inactive)"}, {"molecule": "CN(C)CC[C@@H](c1ccc(Cl)cc1)c1ccccn1", "activity change, negative = cytotoxicity": "-7.05% [at 42.5 µM] (inactive)"}, {"molecule": "CC/C=C\\CCOC(=O)C(C)C", "activity change, negative = cytotoxicity": "1.98% (inactive)"}, {"molecule": "OCCN1CCN(CCO)CC1", "activity change, negative = cytotoxicity": "0.717% (inactive)"}, {"molecule": "O=C1N(c2ccccc2)c2ccccc2C1(Cc1ccncc1)Cc1ccncc1", "activity change, negative = cytotoxicity": "-0.711% [at 42.5 µM] (inactive)"}, {"molecule": "COc1ccccc1OCC(O)COC(N)=O", "note": "(stereo not drawn)", "activity change, negative = cytotoxicity": "3.5% [at 42.5 µM] (inactive)"}, {"molecule": "CC(=O)N[C@@H](CC(C)C)C(=O)O", "activity change, negative = cytotoxicity": "-0.154% [at 42.5 µM] (inactive)"}, {"molecule": "C[C@]12CCC(=O)C=C1CC[C@@H]1[C@@H]2CC[C@@]2(C)[C@H]1CC[C@]2(O)C(=O)CO", "activity change, negative = cytotoxicity": "4.5% [at 42.5 µM] (inactive)"}, {"molecule": "CCCC1CCC(=O)O1", "note": "(stereo not drawn)", "activity change, negative = cytotoxicity": "4.1% (inactive)"}, {"molecule": "CC(C)S", "activity change, negative = cytotoxicity": "-3.49% (inactive)"}, {"molecule": "COC(=O)C(C)O", "note": "(stereo not drawn)", "activity change, negative = cytotoxicity": "1.01% (inactive)"}, {"molecule": "CCOc1ccc(OCC)c(Cl)c1", "activity change, negative = cytotoxicity": "1.64% (inactive)"}, {"molecule": "Cc1nc(N)nc(N)c1-c1ccc(Cl)c(Cl)c1", "activity change, negative = cytotoxicity": "-4.96% [at 42.5 µM] (inactive)"}, {"molecule": "c1ccc(CN(CC2=NCCN2)c2ccccc2)cc1", "activity change, negative = cytotoxicity": "-8.64% [at 42.5 µM] (inactive)"}, {"molecule": "Cc1cc2nc(N)sc2cc1C", "activity change, negative = cytotoxicity": "-6.27% (inactive)"}, {"molecule": "O=Cc1ccc(F)c(Br)c1", "activity change, negative = cytotoxicity": "1.89% (inactive)"}, {"molecule": "CCCCNc1cc(C(=O)O)cc(S(N)(=O)=O)c1Oc1ccccc1", "activity change, negative = cytotoxicity": "-0.217% [at 42.5 µM] (inactive)"}, {"molecule": "NCCC(O)(P(=O)(O)O)P(=O)(O)O", "activity change, negative = cytotoxicity": "4.22% [at 42.5 µM] (inactive)"}, {"molecule": "CC(C)O", "activity change, negative = cytotoxicity": "-0.575% (inactive)"}, {"molecule": "CC(C)C[C@H](NC(=O)OCC1c2ccccc2-c2ccccc21)C(=O)O", "activity change, negative = cytotoxicity": "-4.75% (inactive)"}, {"molecule": "C1CSCCS1", "activity change, negative = cytotoxicity": "3.45% (inactive)"}, {"molecule": "CC(C)C(=O)OCC(C)(C)C(O)C(C)C", "note": "(stereo not drawn)", "activity change, negative = cytotoxicity": "5.6% (inactive)"}, {"molecule": "COC(C)CCO", "note": "(stereo not drawn)", "activity change, negative = cytotoxicity": "1.07% (inactive)"}, {"molecule": "O=C(Cl)c1cccc([N+](=O)[O-])c1", "activity change, negative = cytotoxicity": "2.33% (inactive)"}, {"molecule": "OC[C@H]1O[C@@H](O[C@H]2[C@H](O)[C@@H](O)[C@H](O)O[C@@H]2CO)[C@H](O)[C@@H](O)[C@H]1O", "activity change, negative = cytotoxicity": "-0.343% (inactive)"}, {"molecule": "NC(Cc1ccc(F)cc1)C(=O)O", "note": "(stereo not drawn)", "activity change, negative = cytotoxicity": "2.6% [at 8.39 µM] (inactive)"}, {"molecule": "O=C1C=CC(=O)O1", "activity change, negative = cytotoxicity": "3.27% (inactive)"}, {"molecule": "CCCCNCCCC", "activity change, negative = cytotoxicity": "0.669% (inactive)"}, {"molecule": "NNS(=O)(=O)c1ccc(Oc2ccc(S(=O)(=O)NN)cc2)cc1", "activity change, negative = cytotoxicity": "3.89% (inactive)"}, {"molecule": "CCC(=O)c1ccc2c(c1)N(CCCN(C)C)c1ccccc1S2", "activity change, negative = cytotoxicity": "-7.05% [at 42.5 µM] (inactive)"}, {"molecule": "OCCN(CCO)CCN(CCO)CCO", "activity change, negative = cytotoxicity": "2.84% (inactive)"}, {"molecule": "CC1=C2[C@H](/C=C(\\C)C(=O)O)CC[C@@H](C)[C@H]2CC1", "activity change, negative = cytotoxicity": "0.642% (inactive)"}, {"molecule": "O=C(O)CN(CCN(CC(=O)O)CC(=O)O)CCN(CC(=O)O)CC(=O)O", "activity change, negative = cytotoxicity": "-0.23% [at 19 µM] (inactive)"}, {"molecule": "CCN(CC)C(=O)N(CC)CC", "activity change, negative = cytotoxicity": "0.0936% (inactive)"}, {"molecule": "COC(=O)/C=C(/C)N", "activity change, negative = cytotoxicity": "1.44% [at 42.5 µM] (inactive)"}, {"molecule": "Cc1nc(-c2ccccn2)ncc1C(=O)Nn1cc(C)c2cc(F)ccc21", "activity change, negative = cytotoxicity": "2.7% (inactive)"}]}, {"molecular_target": "Progesterone receptor (Homo sapiens) (UniProt P06401)", "sequence (P06401 whole entry, looked up)": "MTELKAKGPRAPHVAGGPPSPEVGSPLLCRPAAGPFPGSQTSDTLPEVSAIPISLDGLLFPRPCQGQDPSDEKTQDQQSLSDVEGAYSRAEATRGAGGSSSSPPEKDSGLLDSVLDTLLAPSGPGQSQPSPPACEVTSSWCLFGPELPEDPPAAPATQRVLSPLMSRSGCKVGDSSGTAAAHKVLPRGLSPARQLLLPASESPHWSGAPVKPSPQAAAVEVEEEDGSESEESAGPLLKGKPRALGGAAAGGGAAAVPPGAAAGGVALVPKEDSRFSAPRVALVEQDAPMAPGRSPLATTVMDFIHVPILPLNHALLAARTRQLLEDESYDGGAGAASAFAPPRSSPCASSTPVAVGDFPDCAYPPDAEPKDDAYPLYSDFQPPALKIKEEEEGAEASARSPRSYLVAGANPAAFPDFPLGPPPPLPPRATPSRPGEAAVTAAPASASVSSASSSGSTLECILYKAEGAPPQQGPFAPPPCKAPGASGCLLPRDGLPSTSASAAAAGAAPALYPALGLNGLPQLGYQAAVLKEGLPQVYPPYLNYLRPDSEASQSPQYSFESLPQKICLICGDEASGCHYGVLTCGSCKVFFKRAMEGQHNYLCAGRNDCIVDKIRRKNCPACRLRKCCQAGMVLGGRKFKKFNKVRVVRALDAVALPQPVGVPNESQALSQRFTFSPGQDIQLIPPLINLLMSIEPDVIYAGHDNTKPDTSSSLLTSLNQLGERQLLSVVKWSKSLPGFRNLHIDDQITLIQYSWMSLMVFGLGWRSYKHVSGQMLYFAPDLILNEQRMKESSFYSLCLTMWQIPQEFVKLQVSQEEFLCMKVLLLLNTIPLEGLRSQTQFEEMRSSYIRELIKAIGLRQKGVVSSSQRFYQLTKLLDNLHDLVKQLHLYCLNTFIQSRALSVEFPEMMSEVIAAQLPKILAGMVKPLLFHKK", "test": "qHTS assay to identify small molecule agonists of the progesterone receptor (PR) signaling pathway (AID 1346784; calls by dose curve; note: potency is the fitted concentration of half-maximal effect)", "settings": "PR-UAS-bla HEK293T, beta-lactamase FRET ratio, 16 h; series mostly up to 92.4 µM; activation: at the top concentration", "outline": "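PR-UAS-bla HEK 293T cells carrying a UAS-driven beta-lactamase reporter were seeded in medium with 2% charcoal-stripped FBS, preincubated 6 hr at 37C, then exposed to compounds in DMSO for 16 hr; agonism was read by LiveBLAzer B/G FRET fluorescence.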", "values": [{"molecule": "CC(=O)O[C@H]1CC[C@@]2(C)C(=CC[C@@H]3[C@@H]2CC[C@]2(C)C(C(C)=O)=CC[C@@H]32)C1", "activation": "-0.278% [at 42.5 µM] (inactive)"}, {"molecule": "CCCCC(CC)COC(=O)COc1cc(Cl)c(Cl)cc1Cl", "note": "(stereo not drawn)", "activation": "0.239% (inactive)"}, {"molecule": "Clc1cccc(-c2cc(Cl)cc(Cl)c2)c1", "activation": "6.93% (inactive)"}, {"molecule": "CCCCCCCCCCCCOCCOS(=O)(=O)O", "activation": "-0.245% (inactive)"}, {"molecule": "CN(C)CC[C@@H](c1ccc(Cl)cc1)c1ccccn1", "activation": "-3.21% [at 42.5 µM] (inactive)"}, {"molecule": "CC/C=C\\CCOC(=O)C(C)C", "activation": "0.462% (inactive)"}, {"molecule": "OCCN1CCN(CCO)CC1", "activation": "0.551% (inactive)"}, {"molecule": "O=C1N(c2ccccc2)c2ccccc2C1(Cc1ccncc1)Cc1ccncc1", "activation": "1.34% [at 42.5 µM] (inactive)"}, {"molecule": "COc1ccccc1OCC(O)COC(N)=O", "note": "(stereo not drawn)", "activation": "0.216% [at 42.5 µM] (inactive)"}, {"molecule": "CC(=O)N[C@@H](CC(C)C)C(=O)O", "activation": "0.371% [at 42.5 µM] (inactive)"}, {"molecule": "C[C@]12CCC(=O)C=C1CC[C@@H]1[C@@H]2CC[C@@]2(C)[C@H]1CC[C@]2(O)C(=O)CO", "Potency": "8.41 µM (active)"}, {"molecule": "CCCC1CCC(=O)O1", "note": "(stereo not drawn)", "activation": "0.196% (inactive)"}, {"molecule": "CC(C)S", "activation": "-1.84% (inactive)"}, {"molecule": "COC(=O)C(C)O", "note": "(stereo not drawn)", "activation": "-0.0103% (inactive)"}, {"molecule": "CCOc1ccc(OCC)c(Cl)c1", "activation": "-0.22% (inactive)"}, {"molecule": "Cc1nc(N)nc(N)c1-c1ccc(Cl)c(Cl)c1", "activation": "-0.508% [at 42.5 µM] (inactive)"}, {"molecule": "c1ccc(CN(CC2=NCCN2)c2ccccc2)cc1", "activation": "-2.9% [at 42.5 µM] (inactive)"}, {"molecule": "Cc1cc2nc(N)sc2cc1C", "activation": "-1.83% (inactive)"}, {"molecule": "O=Cc1ccc(F)c(Br)c1", "activation": "0.864% (inactive)"}, {"molecule": "CCCCNc1cc(C(=O)O)cc(S(N)(=O)=O)c1Oc1ccccc1", "activation": "-0.62% [at 42.5 µM] (inactive)"}, {"molecule": "NCCC(O)(P(=O)(O)O)P(=O)(O)O", "activation": "0.177% [at 42.5 µM] (inactive)"}, {"molecule": "CC(C)O", "activation": "-0.482% (inactive)"}, {"molecule": "CC(C)C[C@H](NC(=O)OCC1c2ccccc2-c2ccccc21)C(=O)O", "activation": "-4.71% (inactive)"}, {"molecule": "C1CSCCS1", "activation": "0.466% (inactive)"}, {"molecule": "CC(C)C(=O)OCC(C)(C)C(O)C(C)C", "note": "(stereo not drawn)", "activation": "0.156% (inactive)"}, {"molecule": "COC(C)CCO", "note": "(stereo not drawn)", "activation": "-0.116% (inactive)"}, {"molecule": "O=C(Cl)c1cccc([N+](=O)[O-])c1", "activation": "0.101% (inactive)"}, {"molecule": "OC[C@H]1O[C@@H](O[C@H]2[C@H](O)[C@@H](O)[C@H](O)O[C@@H]2CO)[C@H](O)[C@@H](O)[C@H]1O", "activation": "-0.756% (inactive)"}, {"molecule": "NC(Cc1ccc(F)cc1)C(=O)O", "note": "(stereo not drawn)", "activation": "0.365% [at 8.39 µM] (inactive)"}, {"molecule": "O=C1C=CC(=O)O1", "activation": "-0.386% (inactive)"}, {"molecule": "CCCCNCCCC", "activation": "1.65% (inactive)"}, {"molecule": "NNS(=O)(=O)c1ccc(Oc2ccc(S(=O)(=O)NN)cc2)cc1", "activation": "3.27% (inactive)"}, {"molecule": "CCC(=O)c1ccc2c(c1)N(CCCN(C)C)c1ccccc1S2", "activation": "-6.29% [at 42.5 µM] (inactive)"}, {"molecule": "OCCN(CCO)CCN(CCO)CCO", "activation": "3.58% (inactive)"}, {"molecule": "CC1=C2[C@H](/C=C(\\C)C(=O)O)CC[C@@H](C)[C@H]2CC1", "activation": "-7.37% (inactive)"}, {"molecule": "O=C(O)CN(CCN(CC(=O)O)CC(=O)O)CCN(CC(=O)O)CC(=O)O", "activation": "9.07% [at 19 µM] (inactive)"}, {"molecule": "CCN(CC)C(=O)N(CC)CC", "activation": "-0.398% (inactive)"}, {"molecule": "COC(=O)/C=C(/C)N", "activation": "0.472% [at 42.5 µM] (inactive)"}, {"molecule": "Cc1nc(-c2ccccn2)ncc1C(=O)Nn1cc(C)c2cc(F)ccc21", "activation": "-12.7% (inactive)"}]}]}
